Viability loss activity score data for 85 molecules are collected here from PubChem BioAssay AID2275 (Broad Institute, 2010).

About 190 (0.63%) of roughly 30,000 compounds were called active. Shown is part of a subset that was picked to be rich in actives. A number with no mark means an inactive call. Rule as the data show it: active = viability loss activity score above about 50%; inconclusive = no clear call, values can overlap the other calls; inactive = below about 35%.

This assay can be described thus: cytotoxicity in HRASV12-transformed BJ fibroblasts – cell-based, luminescence, CellTiterGlo ATP, primary screen (AID 2275).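 Also: higher score means fewer live cells and less ATP luminescence.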 The note with it: BJeLR fibroblasts viability, 48 h, hits give high values, HRASV12, hTERT and SV40 LT/ST transformed, concentration not given here.
For `COc1cc2c(c(OC)c1)C(c1ccccc1OC)CC(=O)N2` (stereo not given), the viability loss activity score was 0.526%.
As for `CC(c1ccccc1)N1C(=O)c2ccccc2C1Nc1ccc(F)cc1` (stereo not given), the viability loss activity score is -2.92%.
`COc1ccc(CN(C)C[C@H]2Oc3c(NC(=O)C4CCCCC4)cccc3C(=O)N([C@@H](C)CO)C[C@@H]2C)cc1`: the viability loss activity score is 0.512%.
For `CCc1ccc(NC(=O)c2sc3[nH]c(=O)c(C(=O)O)cc3c2N)cc1` the value was -3.87%; for `O=C(O)CSc1nnc(COc2ccc(Cl)cc2)n1-c1ccc(Br)cc1`, 0.406%; for `CC(=O)OCCn1c(=O)c2ccccc2c2ccccc2c1=O`, 0.959%.
The figure for `COc1ccc(S(=O)(=O)Nc2cccc3c2O[C@@H](CN(C)Cc2ccc(-c4ccccc4)cc2)[C@H](C)CN([C@H](C)CO)C3=O)cc1` is 1.26%.
For `CSc1nc(COc2ccc(C(C)(C)C)cc2)nc(-n2cccc2)c1C#N` the value was -2.33%; for `Cc1ccccc1NC(=O)Nc1ccccc1N1CCCCC1`, 1.43%.
Consider `O=C(NC1CCCCC1)C1CCC(CNS(=O)(=O)c2ccccc2)CC1` (stereo not given), for which the viability loss activity score was 6.1%.
The figure for `OC(CN1CCN(C2c3ccccc3-c3ccccc32)CC1)c1ccccc1` (stereo not given) is 0.265%.
For `O=C(NCCc1ccccc1)c1nnc(Cc2ccc(F)cc2)o1` the value was -0.807%.
With `Cc1ccc(-n2nnnc2-c2cnn(-c3ccccc3)c2C)cc1`, the viability loss activity score was -4%.
For `CS(=O)(=O)c1sc(C(=O)Nc2ccccc2Cl)c2c1C=CCC2` the value was -1.24%; for `N#Cc1c(-c2ccccc2)c(-c2ccccc2)nn(CC(=O)NN)c1=O`, 26.9%.
For `O=C(NC1CCCC1)c1cc(-c2ccc(Br)cc2)on1` the value was -5.17%; for `O=C(Nc1cccc(-c2nc3ccccc3o2)c1)c1cccc(OCc2ccccc2)c1`, 10.7%.
For `Cc1ccc(CNC(=O)CCC(=O)Nc2ccc3nc(N4CCCCC4)cc(C)c3c2)cc1` the value was 0.494%.
Regarding `O=C(O)c1ccc(CNCCc2ccccc2)s1`, the viability loss activity score is 0.164%.
The figure for `CC1=C(C(=O)OCc2ccccc2)OC(N)=C(C#N)C1c1ccc(F)cc1` (stereo not given) is 1.52%.
As to `Nc1cc(=O)[nH]c2nnc(SCc3ccc(Br)cc3)n12`, the viability loss activity score was -1.86%.
As to `CC(C)c1ccc(S(=O)(=O)N2CCN(S(=O)(=O)c3ccc(C(C)C)cc3)C(C)C2)cc1` (stereo not given), the viability loss activity score is 4.1%.
The figure for `CC1=C(C(=O)Nc2ccccc2Br)C2(CCCCC2)OC1=O` is -3.85%; for `COc1ccc(NC(=S)N2CCCC(c3ccccc3)=N2)cc1` it is -2.21%.
As to `COc1ccc(-c2coc3c(C)c4oc(=O)c5cc(OC)ccc5c4cc23)cc1`, the viability loss activity score is -3.61%.
In the case of `CCCN(C(=O)CCc1nc(-c2ccccc2F)no1)c1ccccc1C`, the viability loss activity score is 14.3%.
The figure for `COc1cc(OC)c(N(C)C(=O)c2ccc3c(=O)n4c(nc3c2)CCCCC4)cc1Cl` is 4.36%.
Consider `CNC(=O)NC(=O)CSc1ncnc2sc(-c3ccccc3)cc12`, for which the viability loss activity score was 7.62%.
The figure for `COc1cc(S(=O)(=O)N2CCCCCCC2)ccc1-n1cnnn1` is -2.51%.
The figure for `O=C(NCCc1ccccc1)c1ccc(NC2=NC3CS(=O)(=O)CC3S2)cc1` (stereo not given) is 2.13%; for `Nn1c(C(=O)N2CCCC2)nc2ccccc2c1=O` it is -0.611%; for `NC1=NC(=O)C(Cc2cccc(Cl)c2)S1` (stereo not given) it is -0.141%.
For `CCOC(=O)C1CCN(S(=O)(=O)c2ccc(N3C(=O)CC4(CCCC4)C3=O)c(Cl)c2)CC1` the value was 1.47%.
`CCCCN(C)S(=O)(=O)c1ccc2c(c1)oc(=O)n2C`: the viability loss activity score is -1.52%.
The figure for `NC(=O)Cn1nnc2sc3c(c2c1=O)CCCC3` is 10.6%.
Take `S=C(Nc1cccc(Cl)c1)N1CCCN(Cc2ccccc2Cl)C1`: the viability loss activity score was -1.27%.
Turning to `COc1ccc2[nH]c3c(=O)n(Cc4ccc(C(=O)NCc5cccnc5)cc4)c(=S)[nH]c3c2c1`, the viability loss activity score was 2.75%.
For `C=CCn1c(SCc2ccc(C(=O)O)cc2)nnc1-c1cccc(OC)c1` the value was -6.6%; for `CSc1cccc(NC(=O)CSc2nncn3c2cc2sccc23)c1`, -1.6%.
The figure for `CC[C@H]1CN2CCc3cc(OC)c(OC)cc3[C@@H]2C[C@@H]1C[C@H]1NCCc2cc(OC)c(OC)cc21` is 96.1% (active); for `Cc1ccc(S(=O)(=O)N(CC(=O)Nc2ccc3c(c2)OCCO3)C2CCCCC2)cc1` it is -4.45%.
For the molecule `O=C(CSc1ccc(Cl)cc1)N1CCc2ccccc21`, the viability loss activity score is 8.93%.
The figure for `CC(C)(C)C1=CC(=Nc2ccccc2N)C=C(C(C)(C)C)C1O` (stereo not given) is -0.524%; for `CC1C=CCC2C(=O)N(c3cccc(Cl)c3)C(=O)C12` (stereo not given) it is 0.408%.
For the molecule `O=C(Oc1ccc(Br)cc1)c1ccco1`, the viability loss activity score is -1.65%.
The figure for `CCC1=Nc2cc(C(=O)NCCCN3CCOCC3)ccc2Sc2ccc(Br)cc21` is 7.81%.
Turning to `CC(C)NC(=O)Cn1c2ccccc2c2cn[nH]c(=O)c21`, the viability loss activity score was -1.32%.
`O=c1n(Cc2ccccc2)c2ccccc2n1Cc1ccccc1`: the viability loss activity score was 6.4%.
The figure for `COc1ccc(C(=O)OC2=C(c3ccccc3)C(=O)c3ccccc3C2=O)cc1` is -6.2%; for `CN1c2ccccc2C(C)(C)C12Cc1cc(NS(=O)(=O)c3ccc(Cl)cc3)ccc1O2` (stereo not given) it is 0.312%.
The figure for `CC1=C(C(=O)OC2CC(C)CCC2C(C)C)C(c2ccc(Br)cc2)n2nnnc2N1` (stereo not given) is -1.4%.
The figure for `COc1ccc(/C=C/C(=O)O[C@@H]2[C@@H](OC(=O)/C=C/c3ccc(OC)cc3)[C@H](C)O[C@@H](O[C@H]3[C@@H]4C=CO[C@@H](O[C@@H]5O[C@H](CO)[C@@H](O)[C@H](O)[C@H]5O)[C@@H]4[C@@]4(CO)O[C@@H]34)[C@@H]2OC(C)=O)cc1` is -3.51%.
For the molecule `CN1/C(=C/C(=S)C(C)(C)C)Sc2ccccc21`, the viability loss activity score is 0.712%.
`CCC(Sc1nc2ccsc2c(=O)n1Cc1ccccn1)C(=O)Nc1cccc(OC)c1` (stereo not given): the viability loss activity score was -2.12%.
With `Cc1ccc(OCC(=O)Nc2ccc(-c3nn4c(C)nnc4s3)cc2)cc1`, the viability loss activity score was -1.91%.
For `CCN(C(=O)c1coc(=O)c2ccccc12)c1cccc(C(F)(F)F)c1`, the viability loss activity score is 0.65%.
Regarding `Cc1ccc2nc(-c3ccc(NC(=O)C4CCC4)cc3)sc2c1`, the viability loss activity score is -1.59%.
For `COc1ccc(-c2nn(-c3ccc(C)c(Cl)c3)c3c2cnc2ccc(F)cc23)cc1OC` the value was -4.15%; for `O=C(c1ccccc1)c1cnn(-c2ccc(Cl)cc2)n1`, 14.6%.
For `C[C@H]1O[C@@H](O[C@H]2[C@@H](O)C[C@H](O[C@H]3[C@@H](O)C[C@H](O[C@H]4CC[C@]5(C)C6C[C@@H](O)[C@]7(C)[C@@H](C8=CC(=O)OC8)CC[C@]7(O)C6CC[C@@H]5C4)O[C@@H]3C)O[C@@H]2C)C[C@H](O)[C@@H]1O` (stereo not given in full) the value was 129% (active); for `O=C1c2ccccc2C(=O)N1CCCC(=O)n1ccc2ccccc21`, -4.38%; for `CCOC(=O)c1cccc(NC(=O)CCOc2ccccc2)c1`, 2.1%.
The figure for `COc1cc2c(cc1OC)C1CN3CCc4cc(OC)c(OC)cc4C3CN1CC2` (stereo not given) is 18.2%; for `COC(=O)c1ccccc1Oc1c(F)c(F)nc(N2CCOCC2)c1F` it is 2.06%; for `CCOC(=O)C1CCN(C(=O)CN2C(=O)c3ccccc3C2=O)CC1` it is -3.08%.
In the case of `CCCCN(Cc1ccccc1)S(=O)(=O)c1ccc2c(c1)oc(=O)n2CC(=O)OCC`, the viability loss activity score is -1.44%.
`Cc1ccc(S(=O)(=O)c2no[n+]([O-])c2S(=O)(=O)c2ccc(C)cc2)cc1`: the viability loss activity score was 62% (active).
Turning to `Cc1ccc(CCNC(=O)C2(NS(=O)(=O)c3cccc4cccnc34)CCCCC2)cc1`, the viability loss activity score was 2.11%.
The figure for `Cc1cccc(C)c1N=C1Oc2ccccc2NC1(C)c1ccccn1` (stereo not given) is -0.212%; for `COCCn1cc(C(=O)NC2CCCCCC2)c2c3ccccc3n(C)c2c1=O` it is 2.88%; for `Cc1cc(Nc2ccc(Cl)cc2)c2ccccc2n1` it is 12.6%.
In the case of `Cc1cc(-c2nc(C)c(-c3nnc(SCC(=O)Nc4ccccc4)n3C)s2)no1`, the viability loss activity score was -2.45%.
With `CC(C)NC(=O)Nc1ccc2c(c1)C(=O)N([C@@H](C)CO)C[C@H](C)[C@H](CN(C)S(=O)(=O)c1cccs1)O2`, the viability loss activity score is -2.18%.
For the molecule `Cc1ccc(CN2CCSc3ccc(C(=O)Nc4ccc(F)cc4)cc32)cc1`, the viability loss activity score was 0.172%.
For `N/C(C[n+]1ccccc1)=N\O` the value was -4.49%.
For `Cc1nnn(C23CC4CC(CC(CC(=O)Nc5ccc(Cl)cc5)(C4)C2)C3)n1` the value was -2.2%; for `CCc1ccc(/C=C2\Cc3ccccc3C2=O)cc1`, 4.71%.
The figure for `COc1ccc(S(=O)(=O)N(C)C[C@H]2Oc3ccc(NS(C)(=O)=O)cc3C(=O)N([C@H](C)CO)C[C@H]2C)cc1` is 4.8%; for `C=CC1(C)C=C2CCC3C(C)(C)C(O[C@@H]4O[C@@H](CO)[C@H](O)[C@H]4O)CCC3(C)C2CC1O[C@@H]1O[C@H](C)[C@@H](OC)[C@H](O)[C@H]1O` (stereo not given in full) it is -5.62%.
For `COCC(=O)NCc1nn(-c2ccccc2)nc1C`, the viability loss activity score was 1.49%.
As for `COc1ccc2c(c1)-c1c(ssc1=S)C(C)(C)N2C(C)=O`, the viability loss activity score is 12.8%.
For `Cc1ccc2oc(=O)c3cc(C(=O)NC4CCCC4)sc3c2c1` the value was 4.55%.
The figure for `O=C(NCCCN1CCCC1)c1cc(-c2ccncc2)nc2ccccc12` is 3.5%; for `CSc1c(CC(=O)Nc2ccc(C)cc2)[nH]c2ccccc12` it is 1.08%.
The figure for `CC(C)(C)c1cc(C(=O)Oc2ccc(Cl)cc2)n(Cc2ccccc2)n1` is 4.03%.
